Laboratory results: PubChem BioAssay AID1626 (SRMLSC, 2009)
About 2,000 (0.91%) of roughly 220,000 compounds were called active. Another 2% or so got no clear call; they are omitted. Not all results are given here. Potency and affinity values are given separately. Values without a mark were called inactive. Cut-off read from the data, not from the text of the source: inconclusive = inhibition above about 80% without an active follow-up result; inactive = below that; test concentration not stated here.

Test: M. tuberculosis H37Rv growth inhibitors, H37Rv strain (AID 1626);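 note: bacteria incubated seven days before Alamar blue readout; 0% = bacteria only wells and 100% = bacteria with antibiotic wells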
Settings: active compounds read high, concentration not given here
`O=C(O)c1ccc(NC(=O)C2C3CCC(C3)C2C(=O)O)cc1` (stereo not given) showed an inhibition of 0.17%. For `Cn1nc(-c2ccccc2)cc1NC(=O)Nc1ccc(C(C)(C)C)cc1`, the inhibition was 8.89%. With `Cn1ncc(Br)c1NC(=O)Nc1ccc(OC(F)(F)F)cc1` the inhibition was 5.76%. In the case of `COc1ccc(S(=O)(=O)N2CCCC(C(=O)NCc3ccncc3)C2)cc1` (stereo not given), the inhibition is reported as -3.7%. `CN(C)/C=C/C(=O)c1ccc(N2CCN(c3ncc(C(F)(F)F)cc3Cl)CC2)cc1` showed an inhibition of -11.4%. With `CCOC1(OCC)C(c2ccc(N)cc2)C(C#N)(C#N)C1(OCC)OCC` (stereo not given) the inhibition was -7.48%. For `CC(C)(C)S(=O)(=O)c1cnc(-c2ccccn2)nc1N`, the inhibition was -8.12%. With `COc1ccc(-c2nnc(SCC(=O)c3cccs3)o2)cc1` the inhibition was 12.7%. For `OCC#CCSc1nnc(-c2ccncc2)o1`, the inhibition was -1.67%. For `O=C(CSc1nnc(-c2cccs2)o1)c1cccs1`, the inhibition was 11.9%. `O=C(OCC#CCSc1nnc(-c2cccc3ccccc23)o1)c1cccs1` gave an inhibition of 60.9%. For `O=C(CSc1nnc(-c2ccncc2)o1)c1cccc([N+](=O)[O-])c1`, the inhibition was -6.49%. Compound `COc1ccc(-c2nnc(SCC#CCO)o2)cc1OC` has an inhibition of -8.82%. With `O=C(NCCSc1ccccc1)c1ccccc1` the inhibition was -18.6%. In the case of `O=C(c1ccco1)[C@@H]1[C@@H]2C(=O)N(c3ccccc3)C(=O)[C@@H]2C2c3ccccc3C=CN21` (stereo not given in full), the inhibition is reported as -13.4%. For `COc1ccc(C)cc1S(=O)(=O)N(CC(=O)Nc1cccc([N+](=O)[O-])c1)c1ccccc1`, the inhibition was 0.46%. Work on `Cc1cc(N2CCN(c3cccc(C)c3C)CC2)nc(-c2ccccc2)n1` yielded an inhibition of 6.21%. In the case of `CC(C)(C)C(=O)Nc1nnc(Cc2ccccc2)s1`, the inhibition is reported as 10.8%. With `CCOC(=O)CSc1nc2ccccc2c(=O)n1CC(C)C` the inhibition was 7.35%. `CCOC(=O)C1(CCOc2ccccc2)CCN(Cc2ccc(-n3cccn3)cc2)CC1` gave an inhibition of 4.73%. Work on `CCOC(=O)C1(CCOc2ccccc2)CCN(Cc2cccc(-n3cccn3)c2)CC1` yielded an inhibition of -2.65%. Compound `CCc1cc2c(SCC(=O)N(CC)c3c(N)n(Cc4ccccc4)c(=O)[nH]c3=O)ncnc2s1` has an inhibition of 5.81%. Compound `Clc1ccc(-c2csc(N/N=C/c3ccc4c(c3)OCO4)n2)cc1` has an inhibition of 48.7%. For `CCNC(=O)Nc1nc2ccccc2s1`, the inhibition was 4.21%. In the case of `Cc1cc(OCCCCn2ccnc2)cc(C)c1Cl`, the inhibition is reported as 51.5%. In the case of `Cc1cccc(Cl)c1OCCCCn1ccnc1`, the inhibition is reported as 3.12%. With `Cc1ccc(OCCCCn2ccnc2)c(Cl)c1` the inhibition was 56.8%. `Cc1cc(OCCCn2ccnc2)cc(C)c1Cl` gave an inhibition of 16.8%. `O=C(CCN1C(=O)c2ccccc2C1=O)Nc1ccc(S(=O)(=O)N2CCOCC2)cc1` showed an inhibition of -4.04%. With `Cc1cc(C)cc(OCC(O)CN2C(=O)NC(C)(C)C2=O)c1` (stereo not given) the inhibition was -17.8%. `FC(F)(F)c1cccc(NC(=S)N2CCN(c3ccccc3)CC2)c1` showed an inhibition of -3.11%. `CC(NC(=O)Cn1cc(C(=O)C2CC2)c2ccccc21)c1ccccc1` (stereo not given) showed an inhibition of 6.54%. `CC(C)OC(=O)c1cc(C(=O)c2cc(Br)ccc2O)coc1=N` showed an inhibition of -3.62%. In the case of `COC(=O)c1cc(C(=O)c2cc(Cl)ccc2O)coc1=N`, the inhibition is reported as 3.92%. With `Nc1nnc(SCC(=O)c2ccc([N+](=O)[O-])cc2)s1` the inhibition was -6.55%. For `COc1ccc(S(=O)(=O)N(C)c2ccc(C(N)=O)cc2)cc1`, the inhibition was 3%. `O=C(NCc1ccc2c(c1)OCO2)C1CC(=O)N(C2CCCCCCC2)C1` (stereo not given) showed an inhibition of 5.14%. `Cc1ccc(-c2nnc(-n3ncc(C#N)c3N)c3ccccc23)cc1C` gave an inhibition of -8.25%. For `COc1ccc2cc(C(=O)C3CCCN(C(=O)/C=C/c4ccccn4)C3)ccc2c1` (stereo not given), the inhibition was 1.13%. `N=c1c2c(-c3ccccc3)c(-c3ccccc3)n(Cc3ccco3)c2ncn1CCCO` gave an inhibition of 15.2%. With `COc1ccc(-c2oc3ncn(CCN4CCOCC4)c(=N)c3c2-c2ccc(OC)cc2)cc1` the inhibition was -3.67%. With `COc1ccc(C2c3c(ncn(Cc4ccco4)c3=N)Oc3ccc4ccccc4c32)cc1` (stereo not given) the inhibition was 38.6%. With `N=c1c2c(-c3ccccc3)c(-c3ccccc3)n(Cc3ccco3)c2ncn1CCO` the inhibition was 20%. In the case of `CS(=O)(=O)N(CC(=O)Nc1ccccc1C(=O)N1CCCC1)c1cccc([N+](=O)[O-])c1`, the inhibition is reported as 3.06%. In the case of `Cc1csc(Nc2cccc3ccccc23)n1`, the inhibition is reported as 6.85%. For `Cc1ccc(C(=O)Nc2ccccc2-c2ccccc2)cc1[N+](=O)[O-]`, the inhibition was 14.5%. `COC(=O)CSc1snnc1-c1ccc(F)cc1` showed an inhibition of -0.55%. For `Cc1nn(Cc2c(Cl)cccc2Cl)c(Cl)c1/C=N/NC(=O)c1cccnc1`, the inhibition was -3.52%. Work on `CCc1ccc(NC(=O)C(NS(=O)(=O)c2cccc3nsnc23)c2ccccc2)cc1` (stereo not given) yielded an inhibition of -4.05%. Compound `Cc1ccc(NC(=O)c2ccccc2)cc1OC(=O)c1ccccc1` has an inhibition of 6.17%. `Cc1cccc(C(=O)Nc2cccc(OC(=O)c3cccc(C)c3)c2)c1` showed an inhibition of 11.6%. Work on `OCCN1CCN(CC(O)COc2ccc(Cl)cc2)CC1` (stereo not given) yielded an inhibition of 1.07%. In the case of `OCCN1CCN(CC(O)COc2ccc(-c3ccccc3)cc2)CC1` (stereo not given), the inhibition is reported as 5.51%. In the case of `Cc1ccc(CS(=O)(=O)CCC(=O)NCCC2=CCCCC2)cc1`, the inhibition is reported as 7.74%. `CCCCc1n[nH]c(=S)n1Cc1ccccc1` showed an inhibition of -1.46%. Work on `COc1cccc2[nH]c3c(N4CCC5(CC4)OCCO5)ncnc3c12` yielded an inhibition of 1.2%. With `CC(C)=CCc1cc([C@@H]2COc3c(ccc4c3C=CC(C)(C)O4)C2)c(O)cc1O` the inhibition was 8.4%. `CC1(C)C=Cc2c(ccc3c2OC[C@@H](c2ccc(O)cc2O)C3)O1` gave an inhibition of 1.16%. `COc1ccc2nc(NC(=O)c3cc(S(=O)(=O)N4CCOCC4)ccc3C)sc2c1` showed an inhibition of 14.6%. For `O=C(c1cn(-c2ccccc2)nc1-c1ccccc1)N1CCOCC1`, the inhibition was -8.16%. In the case of `COc1ccccc1/C=N/NC(=S)NCc1ccco1`, the inhibition is reported as -0.41%. `CCOC(=O)c1ccc2[nH]c3c(c2c1)CCCC3C(=O)OCC` (stereo not given) gave an inhibition of -4.38%. `CCOC(=O)C1CCCc2c1[nH]c1c(C(=O)O)cccc21` (stereo not given) gave an inhibition of -6.94%. With `CCOc1ccc(S(=O)(=O)N/N=C2/CC(c3ccccc3)Oc3ccccc32)cc1` (stereo not given) the inhibition was -11.9%. `COC(=O)C1C(c2ccccc2)C=CC(c2ccccc2)C1C(=O)O` (stereo not given) gave an inhibition of 1.24%. In the case of `Cc1ccc(NC2=C(Cl)C(=O)c3ccccc3C2=O)cc1`, the inhibition is reported as -1.97%. With `CCCCNC1=CC(=O)C(=O)c2ccccc21` the inhibition was 1.34%. For `COC1=C(Nc2ccc(C)cc2)C(=O)c2ccccc2C1=O`, the inhibition was 12.8%. With `O=C1C(Nc2ccccc2)=C(N2CCCCC2)C(=O)c2ccccc21` the inhibition was -1.08%. Compound `O=C1C(Cl)=C(Nc2ccccc2)C(=O)c2ccccc21` has an inhibition of -1.42%. For `O=C1C(Nc2ccccc2)=C(NS(=O)(=O)c2ccccc2)C(=O)c2ccccc21`, the inhibition was 8.84%. Compound `O=C1C=C(Nc2ccc(O)cc2)C(=O)c2ccccc21` has an inhibition of 5.07%. Work on `O=C1C=C(Nc2ccccc2C(=O)O)c2ccccc2C1=O` yielded an inhibition of 1.72%. `O=C(c1cc(-c2ccc(Cl)cc2)n(-c2ccc(Cl)c(Cl)c2)n1)N1CCOCC1` gave an inhibition of -1.31%. `Cc1ccc(OCC(=O)Nc2cccc3nsnc23)c(C)c1` gave an inhibition of 7.75%. For `COCOc1ccc(C=O)cc1OCOC`, the inhibition was -3.9%. For `COc1cc(Cl)c(C)cc1NC(=O)c1ccc(S(C)(=O)=O)cc1`, the inhibition was 3.38%. With `CCOc1cc(C=O)ccc1OS(=O)(=O)c1ccc(NC(C)=O)cc1` the inhibition was 5.36%. Compound `COc1ccc(CN2C(=O)c3oc4ccccc4c(=O)c3C2c2ccc(O)c(OC)c2)cc1` (stereo not given) has an inhibition of -7.03%. For `Cc1onc(-c2cccc(Cl)c2Cl)c1C(=O)O/N=C(\N)c1ccc([N+](=O)[O-])o1`, the inhibition was 67%. `O=c1nc(NCc2ccco2)sc2ncccc12` showed an inhibition of -7.68%. For `Cc1ccc2c(c1)C(=O)N(CCCCO)C2=O`, the inhibition was -0.27%. Compound `O=C1c2ccc(Oc3ccc4c(c3)C(=O)N(CCCCO)C4=O)cc2C(=O)N1CCCCO` has an inhibition of -9.34%. With `COCCNC(=O)c1ccc2c3n(nc2c1)-c1ccc(Cl)cc1CO3` the inhibition was -12.9%. `CCOC(=O)c1sc(NC(=O)CCN2CCC(C)CC2)c(C(=O)OCC)c1C` gave an inhibition of 5.65%. `O=C(COc1ncnc2ccccc12)c1ccc2c(c1)OCCO2` gave an inhibition of -5.58%. For `O=C(O)[C@H]1CCCC[C@H]1C(=O)Nc1ccc(Nc2ccccc2)cc1`, the inhibition was 3.28%. Compound `O=C(O)C1CC=CCC1C(=O)Nc1ccccc1` (stereo not given) has an inhibition of -3.59%. For `CCCc1cc(=O)n2[nH]c(NCc3ccc(OC)c(OC)c3)nc2n1`, the inhibition was 3.17%. Work on `Cc1ccc(C)c(NC(=O)C(Sc2ncnc3ccccc23)c2ccccc2)c1` (stereo not given) yielded an inhibition of -1.19%. `O=C(Nc1ccc(OC(F)F)c(Cl)c1)c1cccc(OC(F)F)c1` gave an inhibition of 10.2%. `CCOc1ccc(NS(=O)(=O)c2cc(NC(=O)c3ccc(C)cc3)ccc2Cl)cc1` showed an inhibition of 11.8%. Work on `COc1ccc(NC(=O)c2cccc(OC(F)F)c2)cc1Cl` yielded an inhibition of 0.2%. Work on `CC(NC(N)=O)C(=O)Nc1ccc(Cl)c(S(=O)(=O)Nc2ccc(Cl)cc2)c1` (stereo not given) yielded an inhibition of 0.16%. In the case of `CCOC(=O)c1cc(NC(=O)NCc2ccco2)c(C)nc1C`, the inhibition is reported as -7.42%.
